From PubChem BioAssay
In the library only some 2.3% were active in any assay of this set; here they are far more common.
Nrf2 block = blocks Nrf2 signaling. AID 504444. 360,000 tested, 2.1% active. A549 ARE-Fluc reporter, luciferase luminescence, 18-24 h. Potency, µM (doses to about 46 µM), actives largely listed as inhibitors; further: nearly all actives have a fitted effect of over 60% in size
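Nrf2 function is reported as luminescence of an ARE-controlled luciferase in A549 cells. Compounds were tested at several concentrations, and a CellTiter-Fluor read on the same wells flagged cytotoxicity.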
Nrf2 ARE act = activates Nrf2 signaling; AID 624171; Potency, µM (top dose mostly 46.1 µM), hits mostly activators; 410,000 tested, 0.31% active; AREc32 ARE-luciferase reporter (MCF7-derived line), luminescence, 24 h; further: nearly all actives have a fitted effect of over 65% in size
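AREc32 cells carrying an ARE-driven firefly luciferase reporter were seeded at 1000 cells/well in OPTI-MEM with 5% FBS, then exposed to compound for 24 hr at 37 deg C. Luminescence was read with Steady-Glo after 30 min at RT.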
Rango complex inh = inhibitors of Rango-importin beta complex formation | Q14974 | Rango CFP/YFP FRET sensor + importin beta, 45 min | Potency, µM (doses to about 92.2 µM) | 340,000 tested, 0.031% active | AID 540263; calls by dose curve; further: nearly all actives have a fitted effect of over 15% in size
Target sequence (Q14974 whole entry, looked up): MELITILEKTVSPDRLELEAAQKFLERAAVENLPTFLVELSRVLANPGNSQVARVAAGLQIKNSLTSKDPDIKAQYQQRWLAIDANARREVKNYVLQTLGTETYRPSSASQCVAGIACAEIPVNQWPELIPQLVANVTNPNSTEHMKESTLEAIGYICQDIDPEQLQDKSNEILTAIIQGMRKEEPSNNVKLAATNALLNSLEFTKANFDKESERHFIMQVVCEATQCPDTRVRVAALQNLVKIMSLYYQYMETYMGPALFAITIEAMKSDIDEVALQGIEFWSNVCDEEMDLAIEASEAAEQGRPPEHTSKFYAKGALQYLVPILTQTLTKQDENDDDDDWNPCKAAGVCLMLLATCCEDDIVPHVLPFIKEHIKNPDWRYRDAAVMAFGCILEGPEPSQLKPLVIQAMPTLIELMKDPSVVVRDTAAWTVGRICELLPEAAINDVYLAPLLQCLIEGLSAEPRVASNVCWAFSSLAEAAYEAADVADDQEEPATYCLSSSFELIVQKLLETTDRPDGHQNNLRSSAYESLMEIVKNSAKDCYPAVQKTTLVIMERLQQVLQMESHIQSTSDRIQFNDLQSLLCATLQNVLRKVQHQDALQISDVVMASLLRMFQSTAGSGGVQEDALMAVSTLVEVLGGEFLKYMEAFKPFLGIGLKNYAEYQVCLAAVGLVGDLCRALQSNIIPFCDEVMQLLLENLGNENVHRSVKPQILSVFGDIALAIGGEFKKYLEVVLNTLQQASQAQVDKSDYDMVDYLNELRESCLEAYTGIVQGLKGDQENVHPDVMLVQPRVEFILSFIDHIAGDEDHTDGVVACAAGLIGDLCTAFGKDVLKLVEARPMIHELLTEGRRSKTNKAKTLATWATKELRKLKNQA
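Inhibition scored from the CFP 486 nm/YFP 530 nm FRET ratio 45 min after adding 0.125 microM importin beta to 50 nM Rango biosensor preincubated 5 min with compound (room temperature, PBS with DTT, Tween-20, BSA). No-importin wells as positive control.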
A549 tox-1 = A549 cytotoxicity, counter-screen for Nrf2 inhibitors. A549 ARE-Fluc cells, CellTiter-Fluor viability, 18-24 h. Potency, µM (top dose mostly 46 µM), hits mostly inhibitors. 390,000 tested, 0.16% active. AID 504648
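A549 ARE-Fluc cells in 5% FBS OPTI-MEM, 5000 cells/well, rested 2 h then exposed to compounds in concentration-response for 18-24 h at 37 °C. Viability by CellTiter-Fluor fluorescence (Ex 405/Em 525) after 30 min; luciferase luminescence (BugLite, 15 min, RT) read afterwards.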
Rango release inh = prevents RanGTP from dissociating the Rango-importin beta complex; Biochemical FRET Rango-importin beta, RanGTP-induced dissociation; Potency, µM (series often up to 46.1 µM); 340,000 tested, 0.071% active; calls by dose curve; further: nearly all actives have a fitted effect of over 45% in size
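Two FRET readings bracket the reaction: one 5 min after compound meets Rango–importin beta, another 45 min after RanGTP-RCC1 (0.6 uM Ran, 0.2 uM RCC1, 2 mM GTP) is added. Only the second defines inhibition.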
FLuc enzyme inh = firefly luciferase inhibition, Nrf2 hit validation. 1,400 tested, 4% active. shares compounds with Nrf2 block. Potency, µM (highest dose often 57.5 µM), usual class: inhibitors. purified firefly luciferase, luminescence inhibition. AID 720522; further: nearly all actives have a fitted effect of over 65% in size
A549 tox-2 = A549 cytotoxicity, Nrf2 inhibitor counterscreen; shares compounds with Nrf2 block; A549 ARE-Fluc cells, cytotoxicity counterscreen; Potency, µM (highest dose often 46.1 µM), usual class: inhibitors; 1,400 tested, 2% active;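 further: cells exposed to compounds for 18 to 24 hours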
ARE-Fluc inh = Nrf2 inhibition confirmed, A549 ARE-luciferase; A549 ARE-firefly luciferase reporter, luminescence; Potency, µM (top dose mostly 46.1 µM), hits mostly inhibitors; 1,400 tested, 74% active; shares compounds with Nrf2 block; AID 720524; further: nearly all actives have a fitted effect of over 65% in size
A number is an active result; 0 = inactive; ? = inconclusive; - = not tested or not shown; [ ] = another dose, or the depositor's remark. Unless noted, the call rests on the fitted dose curve; in most records, active means well fitted curve in the direction sought with a large enough effect; inconclusive means small, poorly fitted or top-dose-only effect, or another doubt; inactive means no such curve, though single readings can be large; an effect the other way counts as inactive or inconclusive.

SMILES	Nrf2 block	Nrf2 ARE act	Rango complex inh	A549 tox-1	Rango release inh	FLuc enzyme inh	A549 tox-2	ARE-Fluc inh
COC(=O)C1=C(C)NC2=C(C(=O)CCC2)C1c1ccc(-c2ccsc2C(=O)OC)o1 (centres undefined)	0	0	0	0	0	-	-	-
O=C(O)C1CCCN1c1nc(-c2ccc(Cl)c(Cl)c2)cc(C(F)(F)F)n1 (centres undefined)	7.31µM	0	0	0	0	0	0	-
COc1ccc(CN(C)C(=O)c2cccc(NC(=O)CC3SC(N4CCCCC4)=NC3=O)c2)c(OC)c1 (centres undefined)	8.2µM	0	0	0	0	0	0	6.51µM
CCN1c2ccccc2-c2nc(SCC(=O)Nc3cccc(C)c3C)ncc2S1(=O)=O	?	0	-	0	-	-	-	-
CCOc1ccc(C2C(=O)N(C3CCCCC3)CC(=O)N2Cc2ccccc2OC)cc1OC (centres undefined)	-	0	-	0	-	-	-	-
Cc1nc([N+](=O)[O-])c(Br)n1CC(=O)c1ccc(Cl)cc1	-	?	0	0	0	-	-	-
CC(C(=O)Nc1ccccc1)n1nnc2sc3c(c2c1=O)CCCC3 (centres undefined)	?	0	-	0	-	-	-	-
Cc1ccc(C[n+]2ccccc2)cc1	5.17µM	0	0	0	0	0	0	20.6µM
S=C(NCCc1ccccc1)Nc1cccc2cnccc12	3.7µM	0	0	0	0	0.043µM	0	2.6µM
FC(F)(F)c1cc(-c2ccccc2)nc(N2CCCCC2)n1	-	0	0	0	0	-	-	-
CC(=O)c1cccc(NS(=O)(=O)c2cc(-c3onc(C)c3C)ccc2C)c1	8.2µM	0	-	0	-	0	0	5.8µM
CC(=O)N1CCc2c(sc3c2c(=O)n(Cc2ccccc2)c(=O)n3Cc2ccc(C)cc2)C1	0	0	-	0	-	-	-	-
COc1ccc(CCNC(=O)COc2ccc(N(C)S(=O)(=O)c3ccc(Cl)cc3)cc2)cc1	3.66µM	0	0	0	0	0	0	18.4µM
S=C(NCc1ccccc1)Nc1cccc2cnccc12	2.6µM	0	?	0	0	0	0	7.3µM
CN1CCCN(C(=O)c2c(F)cccc2Cl)CC1	0	0	0	0	0	-	-	-
COc1ccc2c(c1)/C(=C\c1cccc(/C=C3/C(=O)Nc4ccc(OC)cc43)n1)C(=O)N2	8.2µM	0	0	0	0	?	0	?
COc1ccc(NC(=O)CSc2nc(-c3ccco3)cc(C(F)(F)F)n2)cc1Cl	7.3µM	0	-	0	-	0	0	21µM
CC(=O)N1CCN(c2ccc(S(=O)(=O)N3CCOCC3)cc2[N+](=O)[O-])CC1	0	0	0	0	0	-	-	-
O=C(Nc1ccc(F)cc1F)N1CCCN(c2ccc(C(F)(F)F)cn2)CC1	6.5µM	0	0	0	0	0	0	8.2µM
Nc1c(Cl)ncnc1NCc1cccnc1	0	0	0	0	0	-	-	-
Cc1ccc(S(=O)(=O)N2CCOC2CNC(=O)C(=O)NCCc2ccccc2)cc1 (centres undefined)	0	0	0	0	0	-	-	-
O=c1c2c(nc3c(-c4ccc(Cl)cc4)c[nH]n13)CCCC2	7.94µM	0	0	0	0	0	0	6.51µM
CCOc1ccc(NC(=O)CN(C)C(=O)CCc2ccccc2Cl)cc1OCC	0	0	0	0	0	-	-	-
COc1ccc(S(=O)(=O)Nc2ccc(Cc3ccncc3)cc2)cc1OC	6.51µM	0	0	0	0	0	0	?
Cc1ccc(C(=O)NC(C)c2ccc(F)cc2)cc1 (centres undefined)	0	0	0	0	0	-	-	-
COc1cccc(Cn2c(NCc3ccco3)nc3c2c(=O)n(C)c(=O)n3C)c1	8.2µM	0	0	?	0	0	0	6.51µM
CC(=O)N1CCCc2cc(S(=O)(=O)Nc3ccc(C)c(C)c3)ccc21	?	-	-	0	-	-	-	-
O=C(Cc1ccc(Cl)cc1)Nc1ccncc1	5.8µM	0	0	0	0	0	0	0
O=C(NCc1cccc(Br)c1)c1cnn(-c2ccc(F)cc2)c1-n1cccc1	0	0	-	0	-	-	-	-
